Compound activity from PubChem BioAssay.
In the library only some 11% were active in any assay of this set; here they are far more common.
AMA1 RON2 block – qHTS for Inhibitors of AMA1-RON; Towards Development of Antimalarial Drug Lead: Primary Screen. hit rate 0.2% among 360,000. AID 720542, 2013. AlphaScreen AMA1-biotinylated RON2 peptide binding. Potency, µM (top dose mostly 58.2 µM), for inactives: at the highest dose activity change, negative = inhibition, hits mostly inhibitors;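 also: 0% = vehicle wells and -100% = peptide control; nearly all actives have a fitted effect of over 45% in size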
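AMA1 (3D7) with his tag at 25 nM final met compounds first, then biotinylated RON2 peptide at 25 nM; detection used donor plus acceptor beads, 10 µg/mL apiece, read by AlphaScreen after 30 min at room temperature.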
Pf growth 48h – Primary qHTS for delayed death inhibitors of the malarial parasite plastid, 48 hour incubation; P. falciparum luciferase growth in erythrocytes, 48 h; Potency, µM (highest dose often 28.7 µM), for inactives: top-dose activity change, negative = inhibition, usual class: inhibitors; hit rate 5.9% among 310,000; AID 504832, 2011
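Luminescence readout; reporter = integrated firefly luciferase in P. falciparum. RBC culture at 2% hematocrit, 0.1% parasitemia final, 37 C/5% CO2; decreased signal taken as growth inhibition.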
AmpC detergent – qHTS Inhibitors of AmpC Beta-Lactamase (assay with detergent); AmpC hydrolysis of nitrocefin, absorbance 480 nm, 0.01% Triton; Potency, µM (doses to about 114 µM), for the others: at the top dose activity change, negative = inhibition, most hits filed as inhibitors; hit rate 0.041% among 370,000; AID 485294, 2010;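 also: 0% = no-compound wells and -100% = no-enzyme wells; nearly all actives have a fitted effect of over 25% in size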
Target sequence (P00811 whole entry, looked up): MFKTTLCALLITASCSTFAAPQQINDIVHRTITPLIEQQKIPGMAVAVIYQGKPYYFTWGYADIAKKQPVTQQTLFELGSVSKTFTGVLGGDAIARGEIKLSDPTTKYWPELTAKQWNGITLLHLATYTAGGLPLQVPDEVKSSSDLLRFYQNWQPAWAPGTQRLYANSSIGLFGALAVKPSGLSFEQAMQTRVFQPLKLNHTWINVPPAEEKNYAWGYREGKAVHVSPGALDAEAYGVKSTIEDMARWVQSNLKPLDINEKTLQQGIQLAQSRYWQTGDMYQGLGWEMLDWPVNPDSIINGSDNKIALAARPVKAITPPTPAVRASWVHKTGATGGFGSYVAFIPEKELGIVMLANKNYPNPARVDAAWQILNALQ
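AmpC (5.3 nM in the dispensed reagent) in 20 mM phosphate pH 7.0 with 0.01% (detergent screen) or 0.0001% Triton X-100 was preincubated with compounds for 15 min at room temperature. Nitrocefin was then added from an 800 uM solution, and hydrolysis was followed at 480 nm.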
AmpC no deterg – qHTS Inhibitors of AmpC Beta-Lactamase (assay without detergent); AmpC nitrocefin hydrolysis, absorbance 480 nm, 0.0001% Triton; Potency, µM (top dose mostly 57.1 µM), for inactives: at the highest dose activity change, negative = inhibition, actives largely listed as inhibitors; hit rate 0.52% among 330,000; P00811;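 also: plate controls were no compound for no effect and no enzyme for full effect; nearly all actives have a fitted effect of over 20% in size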
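20 mM phosphate pH 7.0 + 0.01% (detergent screen) or 0.0001% Triton X-100; 5.3 nM AmpC reagent; cpd preinc 15 min RT; nitrocefin (800 uM stock) to start; A480 q20 s × 4 min; Activity was normalised to no-enzyme and no-compound control wells.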
Pf growth 96h – Primary qHTS for delayed death inhibitors of the malarial parasite plastid, 96 hour incubation | P. falciparum luciferase reporter growth, 96 h | Potency, µM (series often up to 28.7 µM), without a hit: at the highest dose activity change, negative = inhibition, hits mostly inhibitors | hit rate 6.9% among 320,000
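Compounds incubated with erythrocytes infected by luciferase-expressing P. falciparum (2% hematocrit, 0.05% parasitemia final) for 96 hours, 37 C in 5% CO2. Growth inhibition scored as decreased luciferase luminescence.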
HCV inh – qHTS Assay for Inhibitors of Hepatitis C Virus (HCV) | Huh7.5.1 HCVcc-Cre infection, luciferase reporter, 44 h | Potency, µM (series often up to 41.8 µM), for the others: top-dose activity change, negative = inhibition, hits mostly inhibitors | hit rate 3.4% among 340,000 | AID 651820, 2012
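HCVcc-Cre virus at an moi near 0.5 was added right after compound to cells cultured 4 h from seeding (1,000 cells/well). Luciferase activity was determined 44 h later, 15 min after substrate addition at RT.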
Active calls of the source: *; ? = inconclusive; . = no result given; [ ] = dose if it differs, or a comment. Calls follow the shape of the dose curve; as a rule, active = well fitted curve in the direction sought with a large enough effect; inconclusive = small, poorly fitted or top-dose-only effect, or another doubt; inactive = no such curve, though single readings can be large; an effect the other way counts as inactive or inconclusive. Unless noted, % is scaled to controls: 0 for no effect and ±100 for the full control effect; potency is read from the fitted curve at half-maximal effect.

SMILES | AMA1 RON2 block | Pf growth 48h | AmpC detergent | AmpC no deterg | Pf growth 96h | HCV inh
Cc1ccc2cccc(NC(=O)C(C)(C)Oc3ccc(Br)cc3)c2n1 | . | . | 7% | . | . | .
Cn1cnc2nc(Cl)nc(Cl)c21 | 5% | . | . | . | . | 32µM*
CCOC(=O)c1[nH]c(C)c(C(=O)N2CCN(c3cccc(Cl)c3)CC2)c1C | -16% | 10µM* | 3% | 154% | 0% | 8%
Cc1ccc(S(=O)(=O)N2CCN(C(=O)c3ccco3)CC2)cc1 | -24% | -5% | 0% | 0% | -4% | -4%
Cc1ccc(CN2CCc3c(OCC(=O)Nc4cc(C)ccc4C)cccc3C2=O)cc1 | . | ? | ? | -19% | 5.9µM* | -10%
Cc1c(NC(=O)/C=C/c2cn(-c3ccccc3)nc2-c2ccc(F)cc2)c(=O)n(-c2ccccc2)n1C | -3% | 4% | -3% | -16% | 9.3µM* | 11µM*
COc1ccc(-n2c(C(C)n3nc(C)c([N+](=O)[O-])c3C)n[nH]c2=S)cc1 (stereo not drawn) | 1% | 11% | 0% | -16% | ? | 24%
CCc1ccccc1NC(=O)Cn1nnc(C(=O)NCc2ccco2)c1N | . | . | -2% | . | . | .
COc1ccc(-c2c(-c3cc(OC)cc(OC)c3)n(C)c3ccc(-c4ccc(S(N)(=O)=O)cc4)cc23)cc1 | -13% | 13µM* | -4% | -30% | ? | 10µM*
Cc1ccc(-n2nc(-c3ccc(N)cc3)cc2N)cc1 | -2% | 29% | ? | 24% | ? | 1%
CCC(NC(=O)Nc1cc(Cl)ccc1OC)c1c(-n2cccc2)sc2c1CCN(C)C2 (stereo not drawn) | . | . | 4% | . | . | .
CCOC(=O)C1=C(CNCCOc2ccc(OC)cc2)NC(=O)NC1c1ccc2c(c1)OCO2 (stereo not drawn) | -21% | 12µM* | -1% | 29% | ? | ?
CCn1cc2nc(SCC(=O)Nc3ccccc3F)n(Cc3ccc(C)cc3)c(=O)c2n1 | . | . | 1% | . | . | .
CN1CCC(N(C)S(=O)(=O)c2ccc(NC(=O)COc3cccc(C(F)(F)F)c3)cc2)CC1 | 47% | ? | -15% | 89% | 13µM* | ?
Cc1ccc(-n2c(=O)c3c4c(sc3n(Cc3cc(=O)n5cc(Cl)ccc5n3)c2=O)CCC4)cc1C | . | . | -2% | . | . | .
CN(CC(=O)Nc1ccc(Cl)cc1)C(=O)c1ccc(N2CCCC2=O)cc1 | 0% | 37% | -3% | 26% | 57% | 22%
COc1ccc(/C=N/Nc2nc(NCc3ccco3)nc(Nc3ccc(OC)cc3)n2)cc1 | -14% | 15µM* | -2% | -38% | ? | ?
COc1ccc([C@]23Cc4cc(C#N)ccc4C(O2)C2=C(CC4(CCCCC4)OC2=O)O3)cc1 | . | ? | -12%[22.9 µM] | -49%[11.4 µM] | 0.76µM* | .
CC(C)CCN(C(=O)Nc1ccc(Cl)cc1)C1CCN(C(C)C)CC1 | 3% | 13µM* | -6% | 8% | ? | ?
CC(OC(=O)Cn1[nH]c(=O)c2ccccc2c1=O)C(=O)NC1(C#N)CCCCC1 (stereo not drawn) | -2% | 10µM* | ? | 1% | ? | 4%
CCn1c(=O)c(C(=O)NNC(=O)c2ccccc2Cl)c(O)c2ccccc21 | 116% | 23% | 18% | -23% | 29% | 14µM*
O=C1c2oc3ccc(Cl)cc3c(=O)c2C(c2ccco2)N1CCN1CCOCC1 (stereo not drawn) | 9% | 8.3µM* | -6% | 157% | ? | -10%
CCc1ccc(C2=Nn3c(nnc3-c3cccs3)SC2)cc1 | -26% | 2.1µM* | 4% | 11% | 1.9µM* | ?
O=[N+]([O-])c1ccc(Sc2ccccn2)nc1 | 6% | ? | -5% | -8% | 8.3µM* | 7%
COc1ccc(/C=C/C(=O)N2CCCc3ccccc32)c(OC)c1 | -15% | ? | 2% | 1% | ? | -30%
SMILES | AMA1 RON2 block | Pf growth 48h | AmpC detergent | AmpC no deterg | Pf growth 96h | HCV inh
Cc1ccc(-c2csc3ncn(Cc4ccc(C(=O)O)cc4)c(=O)c23)cc1C | 16% | -2% | -15% | -37% | 12µM* | 5%
Cc1cc(C)cc(NC(=O)CSc2nnc(CNC(=O)c3cccs3)o2)c1 | -1% | 10% | -4% | -22% | 70% | 19%
CCCCNc1sc(S(=O)(=O)CCC)nc1S(=O)(=O)c1ccc(C)cc1 | . | . | 18% | . | . | .
COc1ccc(N2CCN(C(=O)Cc3csc(NC(=O)Nc4ccccc4OC)n3)CC2)cc1 | ? | 7.4µM* | ? | 104% | ? | ?
Cc1nc2ncnn2c(C)c1CCC(=O)NC(C)c1ccc2c(c1)OCCO2 (stereo not drawn) | 6% | 7% | -1% | -10% | . | -9%
Cc1cc(=O)n(Cc2ccccc2Cl)c2c1c(C)nn2-c1ccccc1 | . | . | 1% | . | . | .
CCCCn1c(N)c(N(CC(C)C)C(=O)CSCC(=O)Nc2cccc(C)c2)c(=O)[nH]c1=O | 0% | 12µM* | 0% | -1% | ? | -19%
Cc1c(N(C)C(=O)C2CCCN2S(=O)(=O)c2ccccc2)c(=O)n(-c2ccccc2)n1C (stereo not drawn) | 0% | 1% | -7% | -7% | 2.3µM* | 14%
O=C1c2oc3ccccc3c(=O)c2C(c2ccc(Br)cc2)N1c1ccccn1 (stereo not drawn) | . | . | -3% | . | . | .
CCOc1ccc(CN(C)C(=O)c2ccc(S(=O)(=O)N(C)c3ccccc3OC)cc2)cc1 | 4% | 13µM* | -8% | 68% | ? | 11µM*
COc1cc(C(=O)NCCOc2cc(C)cc(C)c2)c(Br)c(OC)c1OC | 0% | -11% | 0% | 121% | 13µM* | ?
COc1ccc(C2/C=C\CN(C(=O)Nc3ccccc3)CC(=O)N2Cc2ccc(F)cc2)cc1 (stereo not drawn) | 11% | ? | 5% | 56% | 22% | ?
CCOc1ccccc1NC(=O)c1ccc2[nH]c(C)c(C)c2c1 | -8% | 15µM* | 5% | -36% | ? | ?
O=C(Nc1ccccc1[N+](=O)[O-])C1COc2ccccc2O1 (stereo not drawn) | ? | 133% | -16% | -29% | 12µM* | -2%
NC(=O)Cn1c(=O)n(CCCC(=O)NC2CCN(Cc3ccccc3)CC2)c(=O)c2ccccc21 | 7% | . | ? | -18% | 4% | 8%
N/C(Cc1ccc(Cl)cc1)=N\OC(=O)c1ccccc1 | -9% | . | ? | -21% | 10µM* | -1%
Cc1c(-c2ccccc2)sc(N)c1C(=O)N1CCOCC1 | -3% | 13µM* | -6% | -1% | 4% | 4%
Cc1nc2nc(NC(=O)c3cccc(Cl)c3)[nH]n2c(=O)c1Cc1ccccc1 | . | . | -1% | . | . | .
O=C(NC1CCN(Cc2ccc(F)cc2)CC1)c1ccccc1 | 2% | 18% | 1% | 2% | 3% | -7%
